Measured values reported in ChEMBL document CHEMBL1961873, “Compounds: GSK PKIS; Assays: Nanosyn kinase panel” (2012).

How the values were obtained:
[1] = molecular target: High affinity nerve growth factor receptor (Homo sapiens) (UniProt P04629); details: at 1 µM;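 further: each value is the mean percent inhibition of TRKA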
[2] = molecular target: BDNF/NT-3 growth factors receptor (Homo sapiens) (UniProt Q16620); details: at 0.1 µM
[3] = molecular target: BDNF/NT-3 growth factors receptor (Homo sapiens) (UniProt Q16620); details: at 1 µM
[4] = molecular target: NT-3 growth factor receptor (Homo sapiens) (UniProt Q16288); details: at 0.1 µM
NT-3 growth factor receptor (Homo sapiens), sequence (Q16288 32-839 limits assumed): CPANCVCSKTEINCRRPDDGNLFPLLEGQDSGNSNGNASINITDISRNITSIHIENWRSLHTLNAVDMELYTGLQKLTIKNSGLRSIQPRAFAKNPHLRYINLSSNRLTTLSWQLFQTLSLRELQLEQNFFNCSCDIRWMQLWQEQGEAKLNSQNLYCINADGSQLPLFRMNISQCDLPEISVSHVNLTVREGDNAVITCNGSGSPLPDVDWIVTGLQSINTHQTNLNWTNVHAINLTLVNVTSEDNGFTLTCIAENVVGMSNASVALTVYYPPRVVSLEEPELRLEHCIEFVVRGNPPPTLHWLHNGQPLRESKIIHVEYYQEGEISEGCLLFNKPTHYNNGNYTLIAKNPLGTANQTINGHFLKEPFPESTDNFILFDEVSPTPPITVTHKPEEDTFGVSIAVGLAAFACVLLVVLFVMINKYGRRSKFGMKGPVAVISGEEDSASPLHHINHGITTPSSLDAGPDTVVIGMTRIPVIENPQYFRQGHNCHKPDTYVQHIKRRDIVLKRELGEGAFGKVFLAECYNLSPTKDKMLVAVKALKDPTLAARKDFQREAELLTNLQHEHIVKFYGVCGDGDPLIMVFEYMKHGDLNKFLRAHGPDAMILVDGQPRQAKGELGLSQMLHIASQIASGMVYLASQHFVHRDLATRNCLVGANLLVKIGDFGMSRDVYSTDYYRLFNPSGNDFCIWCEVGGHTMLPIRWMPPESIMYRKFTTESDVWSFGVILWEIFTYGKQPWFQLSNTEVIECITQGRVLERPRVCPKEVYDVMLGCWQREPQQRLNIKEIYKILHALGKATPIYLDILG

[5] = molecular target: NT-3 growth factor receptor (Homo sapiens) (UniProt Q16288); details: at 1 µM
[6] = molecular target: T1, Tyrosine-protein kinase TXK (Homo sapiens) (UniProt P42681); details: at 0.1 µM
T1 sequence (whole entry): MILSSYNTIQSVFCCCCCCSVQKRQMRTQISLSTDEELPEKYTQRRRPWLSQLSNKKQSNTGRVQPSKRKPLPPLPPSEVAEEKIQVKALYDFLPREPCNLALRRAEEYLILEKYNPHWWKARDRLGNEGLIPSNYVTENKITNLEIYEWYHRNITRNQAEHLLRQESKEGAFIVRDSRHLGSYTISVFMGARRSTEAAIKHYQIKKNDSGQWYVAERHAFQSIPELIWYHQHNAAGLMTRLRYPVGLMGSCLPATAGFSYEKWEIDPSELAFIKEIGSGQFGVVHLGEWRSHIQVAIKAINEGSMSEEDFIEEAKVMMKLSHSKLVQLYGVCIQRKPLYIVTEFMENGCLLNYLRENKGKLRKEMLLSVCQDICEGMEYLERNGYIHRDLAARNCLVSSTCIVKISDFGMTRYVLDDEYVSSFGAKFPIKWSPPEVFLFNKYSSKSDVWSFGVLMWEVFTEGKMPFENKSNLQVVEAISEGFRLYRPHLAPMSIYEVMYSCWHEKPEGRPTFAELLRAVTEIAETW

[7] = molecular target: T1, Tyrosine-protein kinase TXK (Homo sapiens); details: at 1 µM
[8] = molecular target: Non-receptor tyrosine-protein kinase TYK2 (Homo sapiens) (UniProt P29597); details: at 0.1 µM;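 further: each value is a mean of the inhibition readings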
[9] = molecular target: T2, Dual specificity protein kinase TTK (Homo sapiens) (UniProt P33981); details: at 1 µM;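 further: reported figures are mean TTK inhibition at 1 µM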
T2 sequence (whole entry): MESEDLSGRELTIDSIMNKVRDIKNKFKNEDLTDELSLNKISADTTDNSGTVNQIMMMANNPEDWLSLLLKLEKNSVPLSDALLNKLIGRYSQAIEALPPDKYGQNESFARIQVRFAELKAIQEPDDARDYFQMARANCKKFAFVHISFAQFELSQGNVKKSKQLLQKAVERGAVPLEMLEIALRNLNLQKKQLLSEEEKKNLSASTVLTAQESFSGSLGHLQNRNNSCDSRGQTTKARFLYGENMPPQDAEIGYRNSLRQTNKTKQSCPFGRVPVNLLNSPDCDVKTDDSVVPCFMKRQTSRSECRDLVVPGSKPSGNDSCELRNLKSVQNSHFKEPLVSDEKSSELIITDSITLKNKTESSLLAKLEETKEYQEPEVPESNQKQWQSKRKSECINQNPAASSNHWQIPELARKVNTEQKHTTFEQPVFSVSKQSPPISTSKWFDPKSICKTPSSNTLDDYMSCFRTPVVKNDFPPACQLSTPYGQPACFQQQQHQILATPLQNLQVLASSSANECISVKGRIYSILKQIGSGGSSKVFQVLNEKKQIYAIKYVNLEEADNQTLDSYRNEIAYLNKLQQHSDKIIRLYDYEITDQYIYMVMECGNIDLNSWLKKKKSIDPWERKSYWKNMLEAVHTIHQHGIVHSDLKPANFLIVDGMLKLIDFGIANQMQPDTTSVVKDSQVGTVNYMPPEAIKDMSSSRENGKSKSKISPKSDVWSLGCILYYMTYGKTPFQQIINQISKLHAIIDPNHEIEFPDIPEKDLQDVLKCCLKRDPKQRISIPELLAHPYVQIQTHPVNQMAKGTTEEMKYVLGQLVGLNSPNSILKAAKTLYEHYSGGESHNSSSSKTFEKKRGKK

[10] = molecular target: T3, Aurora kinase A (Homo sapiens) (UniProt O14965); details: at 0.1 µM
T3 sequence (whole entry): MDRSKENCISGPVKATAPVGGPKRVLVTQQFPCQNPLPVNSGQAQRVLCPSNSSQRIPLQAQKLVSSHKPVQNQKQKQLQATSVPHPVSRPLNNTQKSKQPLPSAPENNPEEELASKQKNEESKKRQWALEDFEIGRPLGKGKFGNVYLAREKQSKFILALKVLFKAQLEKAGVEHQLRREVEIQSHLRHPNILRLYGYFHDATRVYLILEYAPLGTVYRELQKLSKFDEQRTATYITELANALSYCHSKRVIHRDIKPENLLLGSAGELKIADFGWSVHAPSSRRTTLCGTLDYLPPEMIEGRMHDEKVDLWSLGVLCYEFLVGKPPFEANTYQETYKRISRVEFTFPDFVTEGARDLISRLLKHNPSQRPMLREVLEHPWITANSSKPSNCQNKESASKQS

[11] = molecular target: T3, Aurora kinase A (Homo sapiens); details: at 1 µM
[12] = molecular target: Aurora kinase B (Homo sapiens) (UniProt Q96GD4); details: at 0.1 µM
Aurora kinase B (Homo sapiens), sequence (Q96GD4 whole entry): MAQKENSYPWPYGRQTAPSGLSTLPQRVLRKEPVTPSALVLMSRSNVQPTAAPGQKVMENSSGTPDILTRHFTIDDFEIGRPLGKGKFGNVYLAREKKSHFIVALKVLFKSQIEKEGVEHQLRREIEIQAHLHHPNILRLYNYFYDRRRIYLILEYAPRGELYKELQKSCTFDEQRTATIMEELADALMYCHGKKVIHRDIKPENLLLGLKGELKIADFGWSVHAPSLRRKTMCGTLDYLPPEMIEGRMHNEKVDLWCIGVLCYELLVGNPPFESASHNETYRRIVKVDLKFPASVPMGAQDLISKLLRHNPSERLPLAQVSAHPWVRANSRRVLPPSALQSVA

[13] = molecular target: Aurora kinase B (Homo sapiens) (UniProt Q96GD4); details: at 1 µM
[14] = molecular target: T4, Aurora kinase C (Homo sapiens) (UniProt Q9UQB9); details: at 0.1 µM
T4 sequence (whole entry): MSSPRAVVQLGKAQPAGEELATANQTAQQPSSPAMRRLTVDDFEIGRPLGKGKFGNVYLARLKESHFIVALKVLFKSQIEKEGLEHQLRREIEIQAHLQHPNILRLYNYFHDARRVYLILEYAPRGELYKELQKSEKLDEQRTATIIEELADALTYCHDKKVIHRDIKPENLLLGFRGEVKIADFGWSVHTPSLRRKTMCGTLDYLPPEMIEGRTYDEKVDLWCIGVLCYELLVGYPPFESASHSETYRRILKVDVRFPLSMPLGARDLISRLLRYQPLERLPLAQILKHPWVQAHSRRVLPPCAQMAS

[15] = molecular target: T4, Aurora kinase C (Homo sapiens); details: at 1 µM
[16] = molecular target: Serine/threonine-protein kinase 10 (Homo sapiens) (UniProt O94804); details: at 0.1 µM
Serine/threonine-protein kinase 10 (Homo sapiens), sequence (O94804 whole entry, looked up): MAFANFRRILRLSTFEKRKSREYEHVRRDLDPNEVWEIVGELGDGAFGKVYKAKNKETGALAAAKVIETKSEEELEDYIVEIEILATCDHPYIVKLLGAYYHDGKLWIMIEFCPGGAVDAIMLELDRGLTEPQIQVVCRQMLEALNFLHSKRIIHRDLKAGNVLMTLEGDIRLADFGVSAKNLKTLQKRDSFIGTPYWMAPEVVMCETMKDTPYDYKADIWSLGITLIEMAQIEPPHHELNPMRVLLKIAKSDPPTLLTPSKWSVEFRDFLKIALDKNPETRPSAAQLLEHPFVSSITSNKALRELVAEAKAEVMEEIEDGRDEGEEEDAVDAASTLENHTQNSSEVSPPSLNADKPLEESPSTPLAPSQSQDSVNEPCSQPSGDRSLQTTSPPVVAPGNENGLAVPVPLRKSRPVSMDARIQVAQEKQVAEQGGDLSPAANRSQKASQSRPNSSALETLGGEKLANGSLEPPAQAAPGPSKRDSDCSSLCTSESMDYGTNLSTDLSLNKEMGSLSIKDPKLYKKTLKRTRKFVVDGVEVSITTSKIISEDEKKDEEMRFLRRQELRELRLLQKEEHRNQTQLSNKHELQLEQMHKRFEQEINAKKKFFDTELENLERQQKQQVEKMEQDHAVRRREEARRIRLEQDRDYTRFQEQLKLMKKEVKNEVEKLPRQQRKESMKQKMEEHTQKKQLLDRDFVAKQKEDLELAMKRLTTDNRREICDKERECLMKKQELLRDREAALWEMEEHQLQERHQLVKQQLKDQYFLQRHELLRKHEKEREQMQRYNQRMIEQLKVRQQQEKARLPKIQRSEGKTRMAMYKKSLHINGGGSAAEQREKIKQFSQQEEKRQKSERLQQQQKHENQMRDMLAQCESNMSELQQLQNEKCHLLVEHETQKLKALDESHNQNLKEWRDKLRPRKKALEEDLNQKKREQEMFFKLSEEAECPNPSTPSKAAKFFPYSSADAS

[17] = molecular target: Serine/threonine-protein kinase 10 (Homo sapiens) (UniProt O94804); details: at 1 µM
[18] = molecular target: T5, Mitogen-activated protein kinase kinase kinase kinase 2 (Homo sapiens) (UniProt Q12851); details: at 0.1 µM
T5 sequence (whole entry): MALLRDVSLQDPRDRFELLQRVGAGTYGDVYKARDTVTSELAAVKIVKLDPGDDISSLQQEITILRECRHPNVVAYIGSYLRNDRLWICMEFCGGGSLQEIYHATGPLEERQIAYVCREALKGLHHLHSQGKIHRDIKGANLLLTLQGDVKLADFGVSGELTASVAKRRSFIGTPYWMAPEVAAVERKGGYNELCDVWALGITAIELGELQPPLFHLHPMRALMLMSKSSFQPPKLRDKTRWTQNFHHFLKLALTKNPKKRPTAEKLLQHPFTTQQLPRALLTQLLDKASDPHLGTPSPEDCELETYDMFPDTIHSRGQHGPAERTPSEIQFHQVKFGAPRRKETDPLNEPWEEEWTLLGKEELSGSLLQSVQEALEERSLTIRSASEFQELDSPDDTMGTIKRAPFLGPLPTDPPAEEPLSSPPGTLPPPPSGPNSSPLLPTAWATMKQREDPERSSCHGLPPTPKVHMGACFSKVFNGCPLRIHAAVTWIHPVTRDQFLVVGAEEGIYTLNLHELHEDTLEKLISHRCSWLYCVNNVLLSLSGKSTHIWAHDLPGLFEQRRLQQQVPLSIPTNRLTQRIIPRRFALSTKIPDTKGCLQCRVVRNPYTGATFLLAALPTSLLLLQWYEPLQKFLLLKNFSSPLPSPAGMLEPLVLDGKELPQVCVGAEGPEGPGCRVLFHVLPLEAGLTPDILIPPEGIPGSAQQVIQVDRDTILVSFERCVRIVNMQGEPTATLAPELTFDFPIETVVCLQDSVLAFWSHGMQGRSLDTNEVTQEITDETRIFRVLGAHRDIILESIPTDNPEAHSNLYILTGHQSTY

[19] = molecular target: T5, Mitogen-activated protein kinase kinase kinase kinase 2 (Homo sapiens); details: at 1 µM
[20] = molecular target: Mitogen-activated protein kinase kinase kinase kinase 4 (Homo sapiens) (UniProt O95819); details: at 0.1 µM
Mitogen-activated protein kinase kinase kinase kinase 4 (Homo sapiens), sequence (O95819 2-1239 limits assumed): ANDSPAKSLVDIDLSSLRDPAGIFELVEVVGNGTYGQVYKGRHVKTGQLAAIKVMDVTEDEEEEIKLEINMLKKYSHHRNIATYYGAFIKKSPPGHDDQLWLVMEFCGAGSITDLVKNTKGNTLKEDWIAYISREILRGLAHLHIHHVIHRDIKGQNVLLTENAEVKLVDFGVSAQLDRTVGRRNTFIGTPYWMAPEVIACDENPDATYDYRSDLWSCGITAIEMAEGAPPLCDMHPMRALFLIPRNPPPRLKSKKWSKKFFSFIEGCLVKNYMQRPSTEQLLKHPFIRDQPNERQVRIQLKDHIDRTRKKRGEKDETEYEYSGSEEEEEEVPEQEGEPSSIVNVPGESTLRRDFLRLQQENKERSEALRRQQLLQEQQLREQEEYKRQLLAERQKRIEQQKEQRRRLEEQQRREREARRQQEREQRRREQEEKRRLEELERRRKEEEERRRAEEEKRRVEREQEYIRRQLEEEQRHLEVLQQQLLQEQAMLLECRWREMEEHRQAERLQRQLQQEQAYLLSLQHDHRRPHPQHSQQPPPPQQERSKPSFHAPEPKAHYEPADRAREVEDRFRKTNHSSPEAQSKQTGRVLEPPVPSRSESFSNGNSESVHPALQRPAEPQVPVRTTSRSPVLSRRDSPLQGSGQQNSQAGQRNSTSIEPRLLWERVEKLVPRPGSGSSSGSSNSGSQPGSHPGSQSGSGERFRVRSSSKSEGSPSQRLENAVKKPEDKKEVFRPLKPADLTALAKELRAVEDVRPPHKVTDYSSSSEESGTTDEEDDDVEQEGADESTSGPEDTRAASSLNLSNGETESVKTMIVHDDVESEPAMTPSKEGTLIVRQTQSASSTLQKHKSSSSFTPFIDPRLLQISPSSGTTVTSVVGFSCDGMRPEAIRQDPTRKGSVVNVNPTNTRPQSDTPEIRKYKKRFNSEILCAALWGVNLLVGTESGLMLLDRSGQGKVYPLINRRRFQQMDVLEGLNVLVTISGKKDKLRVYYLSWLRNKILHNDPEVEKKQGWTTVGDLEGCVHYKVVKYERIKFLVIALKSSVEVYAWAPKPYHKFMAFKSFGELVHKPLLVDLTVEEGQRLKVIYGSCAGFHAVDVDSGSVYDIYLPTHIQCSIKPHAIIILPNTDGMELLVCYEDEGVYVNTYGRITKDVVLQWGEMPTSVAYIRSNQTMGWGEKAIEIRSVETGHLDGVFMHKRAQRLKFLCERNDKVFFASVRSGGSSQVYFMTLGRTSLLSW

BDNF/NT-3 growth factors receptor (Homo sapiens), sequence (Q16620 32-822 limits assumed): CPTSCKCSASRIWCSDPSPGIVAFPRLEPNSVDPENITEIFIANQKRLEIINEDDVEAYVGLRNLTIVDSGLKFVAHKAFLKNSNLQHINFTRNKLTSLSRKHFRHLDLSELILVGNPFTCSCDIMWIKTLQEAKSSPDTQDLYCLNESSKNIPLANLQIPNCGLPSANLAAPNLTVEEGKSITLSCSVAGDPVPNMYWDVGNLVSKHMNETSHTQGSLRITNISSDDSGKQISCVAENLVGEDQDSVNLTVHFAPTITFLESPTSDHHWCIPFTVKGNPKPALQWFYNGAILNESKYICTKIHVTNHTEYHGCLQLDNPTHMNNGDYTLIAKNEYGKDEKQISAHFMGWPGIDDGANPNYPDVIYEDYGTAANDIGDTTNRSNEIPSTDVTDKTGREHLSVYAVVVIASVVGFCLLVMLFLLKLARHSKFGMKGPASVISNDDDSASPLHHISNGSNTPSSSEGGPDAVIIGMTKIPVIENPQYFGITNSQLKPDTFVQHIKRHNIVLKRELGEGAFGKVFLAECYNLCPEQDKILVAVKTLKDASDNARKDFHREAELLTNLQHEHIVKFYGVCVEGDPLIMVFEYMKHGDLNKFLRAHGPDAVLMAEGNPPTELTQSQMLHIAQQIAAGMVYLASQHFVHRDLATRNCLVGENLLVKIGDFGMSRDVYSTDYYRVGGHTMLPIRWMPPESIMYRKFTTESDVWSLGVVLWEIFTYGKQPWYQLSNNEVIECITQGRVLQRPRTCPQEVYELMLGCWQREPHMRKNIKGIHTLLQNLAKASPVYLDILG
High affinity nerve growth factor receptor (Homo sapiens), sequence (P04629 33-796 limits assumed): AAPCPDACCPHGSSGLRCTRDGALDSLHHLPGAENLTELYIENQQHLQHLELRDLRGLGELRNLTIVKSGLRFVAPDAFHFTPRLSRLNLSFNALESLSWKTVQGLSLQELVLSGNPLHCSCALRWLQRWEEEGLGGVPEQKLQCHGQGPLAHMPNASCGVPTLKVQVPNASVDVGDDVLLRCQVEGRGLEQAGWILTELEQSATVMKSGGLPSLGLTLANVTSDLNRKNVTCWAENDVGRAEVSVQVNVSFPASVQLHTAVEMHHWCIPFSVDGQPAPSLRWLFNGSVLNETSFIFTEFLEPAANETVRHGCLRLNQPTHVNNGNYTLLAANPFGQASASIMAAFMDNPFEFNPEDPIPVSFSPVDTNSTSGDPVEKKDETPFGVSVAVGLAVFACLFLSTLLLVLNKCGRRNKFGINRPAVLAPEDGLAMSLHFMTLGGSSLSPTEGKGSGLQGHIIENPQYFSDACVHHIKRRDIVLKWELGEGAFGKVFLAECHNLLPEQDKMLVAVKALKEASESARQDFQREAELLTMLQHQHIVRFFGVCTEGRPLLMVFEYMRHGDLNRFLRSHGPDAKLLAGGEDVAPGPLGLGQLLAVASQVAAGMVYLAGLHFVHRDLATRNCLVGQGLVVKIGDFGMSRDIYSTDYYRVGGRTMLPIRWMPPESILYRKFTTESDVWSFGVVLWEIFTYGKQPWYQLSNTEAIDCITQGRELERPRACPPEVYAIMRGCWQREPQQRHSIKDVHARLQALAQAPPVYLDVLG

SMILES	inhibition [1]	inhibition [2]	inhibition [3]	inhibition [4]	inhibition [5]	inhibition [6]	inhibition [7]	inhibition [8]	inhibition [9]	inhibition [10]	inhibition [11]	inhibition [12]	inhibition [13]	inhibition [14]	inhibition [15]	inhibition [16]	inhibition [17]	inhibition [18]	inhibition [19]	inhibition [20]
COc1cc(Nc2ncc3c(C)nc(-c4cccc(Oc5ccccc5)c4)n3n2)cc(OC)c1OC	1.05%	0.27%	1.55%	1.86%	2.38%	2.38%	4.09%	-0.63%	14.8%	2.19%	44.4%	2%	15.8%	1.04%	30.1%	1.18%	1.99%	1.28%	4.18%	1.36%
NS(=O)(=O)c1ccc(N/N=C2\C(=O)Nc3ccc(-c4cnco4)cc32)cc1	36.1%	9.38%	46.4%	13.3%	51.9%	-3.23%	0.12%	-0.2%	52.8%	1.82%	33.1%	-2.59%	1.73%	-3.12%	11.5%	2.55%	8.33%	1.49%	4.85%	65.1%
COc1cccc(-n2cnc3c(N/N=C/c4ccncc4)ncnc32)c1	7.04%	0.22%	6.69%	0.58%	9.77%	-1.8%	4.69%	3.07%	5.77%	-0.8%	13%	0.64%	7.54%	0.73%	-1.49%	4.49%	16.3%	1.19%	1.25%	1.22%
NCc1ccc(-n2c(-c3nonc3N)nc3cnccc32)cc1	2.81%	3.11%	1.99%	3.14%	2.31%	1.78%	3.57%	-7.21%	10.1%	3.62%	8.79%	3.64%	12.4%	3.83%	18.8%	8.16%	24.2%	3.62%	18.2%	10.1%
CCC(=O)Nc1ccc(C)c(-c2ccc(C(=O)NCC3CC3)cc2)c1	4.19%	2.75%	2.88%	2.19%	2.2%	2.71%	1.4%	-2.17%	8.22%	1.72%	4.11%	-0.16%	3.49%	-1.01%	3.82%	1.74%	5.36%	0.41%	1.16%	4.98%
Cc1nnc(-c2ccc(C)c(-c3ccc(C(=O)NCc4ccc(Cl)cc4)cc3)c2)o1	3.12%	3.47%	1.5%	2.79%	1.36%	-0.45%	-1.48%	-6.26%	-0.17%	-1.43%	-4.05%	-0.69%	-2.09%	-2.03%	-9.49%	2.71%	6.75%	1.46%	1.6%	5.65%
O=C(Nc1n[nH]c2cc(-c3ccccc3)ccc12)C1CC1	4.46%	1.46%	6.76%	0.77%	7.68%	8.18%	17.7%	-4.71%	6.67%	1.71%	13.2%	4.05%	3.92%	0.96%	9.67%	4.04%	19.9%	1.56%	4.2%	33.6%
CN(C)CCOc1ccc(-c2cc(-c3ccc4c(c3)CCC4=NO)c(-c3ccncc3)o2)cc1	-2.77%	-0.06%	1.62%	0.94%	-0.98%	0.73%	3.15%	0.89%	1.15%	0.13%	0.04%	-1.06%	1.93%	0.74%	7.21%	16.8%	62.6%	2.2%	5.27%	0.91%
CCN(CC)Cc1ccc(Nc2nccc(-c3cnn4ncccc34)n2)cc1	12.1%	4.49%	7.47%	2.83%	5.86%	0.47%	1.91%	-7.84%	29.4%	4.39%	34.3%	27.5%	63.7%	38%	84.6%	7.37%	18%	3.21%	21.2%	5.41%
COc1cccc(/C=N/Nc2ncnc3c2cnn3-c2cccc(OC)c2)c1	4.58%	2.99%	5.56%	1.57%	2.15%	3.48%	2.61%	-3.27%	9.42%	2.87%	3.52%	2.75%	5.96%	0.31%	3.9%	5.31%	6.35%	-0.07%	2.67%	7.63%
Fc1ccc(-c2ncn(C3CCNCC3)c2-c2ccnc(Oc3ccc4c(c3)OCO4)n2)cc1	4.38%	5.44%	5.76%	4.02%	7.26%	0.33%	3.68%	-2.53%	9.25%	4.04%	2.71%	5.39%	7.86%	7.07%	11.4%	8.13%	7.17%	1.35%	9.73%	2.42%
COc1cc2ncn(-c3cc(OCCc4ccccc4)c(C(N)=O)s3)c2cc1OC	3.49%	1.14%	8.57%	2.85%	14.7%	2.33%	3.1%	-3.55%	6.73%	2.54%	8.4%	3.16%	7.8%	1.23%	8.14%	25%	66.7%	1.21%	7.11%	5.29%
NC(=O)Cc1ccccc1Oc1nccc(-c2c(-c3ccc(F)cc3)ncn2C2CCNCC2)n1	1.31%	0.02%	0.58%	0.22%	0.96%	3.01%	4.27%	-1.14%	7.71%	1.9%	0.49%	2.8%	1.02%	-0.43%	8.16%	3.78%	5.45%	0.65%	3.36%	5.19%
